Screening results: PubChem BioAssay, Fisher Drug Discovery Resource Center
Most compounds without a hit are left out; they make up all but 0.3% or so of the library.
NPYLR7 ag: agonists of mosquito NPYLR7 receptor, primary screen, cell-based, Aedes aegypti, calcium fluorescence, mosquito biting behavior. 270,000 tested, 0.15% active. AID 1259423, 2018. Aedes aegypti neuropeptide Y-like receptor 7 (NPYLR7). HEK293T NPYLR7/Galpha15, GCaMP6s calcium fluorescence. activation, % at 10 µM; in the data active = activation above about 40%;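 note: 0% = vehicle and 100% = reference agonist at the receptor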
mcGAS inh: cyclic GMP-AMP synthase inhibitors, mouse, primary biochemical chemiluminescence; Q8C6L5; recombinant cGAS, Kinase-Glo ATP depletion luminescence; inhibition, % at 12.5 µM; 160,000 tested, 0.15% active; AID 1259399, 2018;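 note: 0% = negative control wells and 100% = reference inhibitor with no enzyme activity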
hcGAS inh: Primary biochemical luminescence assay for human cyclic GMP-AMP synthase inhibitors; recombinant h-cGAS, ATP depletion, Kinase-Glo luminescence; AID 1259398, 2018; Q8N884; inhibition, % at 12.5 µM; 290,000 tested, 0.081% active;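 note: 0% = vehicle reaction and 100% = reaction without DNA for no activity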
An asterisk follows results filed as active; . = no result shown; ! = a repeat was not active. Cut-off read from the data, not from the text of the source, unless noted: active = inhibition above about 40%; inactive = the rest.

SMILES	NPYLR7 ag	mcGAS inh	hcGAS inh
O=C1NC(=O)N(Cc2ccccc2)C(=O)C1=Cc1ccco1	-6	.	-5
CN1C[C@@H](c2cc(F)cc(F)c2)[C@@H]2[C@H]1C1CCN2CC1	1	-15	-3
O=[N+]([O-])c1cc(C(F)(F)F)cc2c1no[n+]2[O-]	10	.	0
N#CC1C(=N)Oc2c(c(=O)oc3ccccc23)C1c1cccc(F)c1 (stereo unspecified)	-2	4	4
COC(=O)C1=C(C)OC(=N)C(C#N)C12C(=O)Nc1ccc([N+](=O)[O-])cc12 (stereo unspecified)	25	1	-7
O=C(CSc1ccccn1)N1CC[C@H]2CC[C@@H](C1)N2	-5	.	-10
COc1ccc(C2C[C@H]3CC[C@@H](C2)N3Cc2nc(-c3ccco3)oc2C)cc1 (stereo partly specified)	-5	-12	-7
O=C1OC2(c3cc(Br)c(O)cc3Oc3c2cc(Br)c(O)[c]3[Hg])c2ccccc21 (stereo unspecified)	98*	30	0
O=[N+]([O-])c1cc([As](=O)(O)O)ccc1O	-9	.	83*!
Cc1cc(CN2CCC3(CCNCC3)C2)oc1C	2	-2	3
Cc1ccccc1N1C(=O)/C(=C/c2ccco2)C(=O)NC1=S	-2	86*	41*
O=[N+]([O-])c1c(Cl)ccc2c1no[n+]2[O-]	2	93*	61*
CC(Cc1ccc(O)cc1)N(C)Cc1cc(=O)n2ccccc2n1 (stereo unspecified)	-6	.	-6
CNC(=O)Oc1c(Br)cc2sc(=O)oc2c1Br	5	98*	-4
CC(C)CCn1cc(C(=O)O)nn1	8	-14	-8
O=C1NC(=O)N(Cc2ccccc2)C(=O)/C1=C\c1ccco1	-5	44*	35
Cc1ncc(S(C)(=O)=O)c(N2CC[C@@H]3CC[C@H](C2)N3C)n1	.	-3	-4
N#CC1C(=N)Oc2c(c(=O)oc3ccccc23)C1c1ccc([N+](=O)[O-])o1 (stereo unspecified)	-12	59*	-7
O=C(CN1CN(c2ccccc2)C2(CCNCC2)C1=O)NCc1ccc2c(c1)OCO2	-1	-8	-10
CC(=O)OC1CC2CC(OC(=O)COc3ccc(C)c(C)c3)CC1N2C (stereo unspecified)	2	.	0
NC(=O)CN1CCCC(C(=O)c2cccc3ccccc23)C1 (stereo unspecified)	23	.	-8
CC[C@@]1(O)C[C@H](O)c2c(cc3c(c2O)C(=O)c2c(O)ccc(O)c2C3=O)[C@H]1C(=O)OC	-13	.	-6
FC(F)(F)c1ccc2sc(C3CCNCC3)nc2c1	4	-5	-1
O=C1NC(=O)C2=Cc3ccc(O)cc3OC2(O)N1 (stereo unspecified)	193*	-3	-1
CC(C)(C)n1cc(C(=O)Nc2ccc3nc4n(c(=O)c3c2)CCC4)cn1	3	.	5
SMILES	NPYLR7 ag	mcGAS inh	hcGAS inh
Cc1ccc(/C=C2\C(=O)NC(=O)N(c3ccc(Cl)cc3)C2=O)o1	13	0	2
O=S(=O)(c1cc(Cl)cc(Cl)c1)N1CCN(CCOC(c2ccc(Cl)cc2)c2ccc(Cl)cc2)CC1	17	-7	0
CC[C@@]1(O)C[C@H](O[C@H]2C[C@H](N(C)C)[C@H](O)[C@H](C)O2)c2c(cc3c(c2O)C(=O)c2c(O)ccc(O)c2C3=O)[C@H]1C(=O)OC	9	.	44*
CC(Cc1ccccc1S(=O)c1ccccc1)N(C)C (stereo unspecified)	1	.	-5
N#Cc1ccc(Cl)cc1NC(=O)c1cccn(Cc2cccc(C(F)(F)F)c2)c1=O	19	.	-11
CCNC(=O)[C@H]1O[C@@H](n2cnc3c(N)ncnc32)C(O)[C@H]1O (stereo partly specified)	191*	-3	-1
CCCOc1ccc(CN)cn1	16	.	-6
O=C1NC(=O)N(c2ccc(Cl)cc2)C(=O)/C1=C/c1ccc([N+](=O)[O-])o1	3	47*	32
